High-throughput results as filed in PubChem BioAssay.
ALDH1A1 block = qHTS Assay for Inhibitors of Aldehyde Dehydrogenase 1 (ALDH1A1); Purified ALDH1A1, NADH fluorescence, propionaldehyde substrate; 7.3% of 220,000 active; Potency, µM (titrated, usually from 75.3 µM), for inactives: top-dose activity, negative = inhibition, actives largely listed as inhibitors; active = well fitted inhibition curve with a large enough effect, not every such curve was filed as active; inconclusive = small, poorly fitted or top-dose-only effect, or another doubt; inactive = no such curve, though single readings can be large or run the other way;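 also: plate controls were no enzyme wells and a reference inhibitor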
PLK1 PBD block = qHTS for Inhibitors of PLK1-PDB (polo-like kinase 1 - polo-box domain): Primary Screen; Serine/threonine-protein kinase PLK1 (Homo sapiens), P53350; Plk1 PBD binding of FITC phosphopeptide, fluorescence polarization; Potency, µM, for the others: max response, negative = inhibition, actives largely listed as inhibitors; 2.8% of 360,000 active; AID 720504, 2013; also: series mostly up to about 57 µM; nearly all actives have a fitted effect of over 65% in size
Target sequence (P53350 whole entry, looked up, the tested form may be a part): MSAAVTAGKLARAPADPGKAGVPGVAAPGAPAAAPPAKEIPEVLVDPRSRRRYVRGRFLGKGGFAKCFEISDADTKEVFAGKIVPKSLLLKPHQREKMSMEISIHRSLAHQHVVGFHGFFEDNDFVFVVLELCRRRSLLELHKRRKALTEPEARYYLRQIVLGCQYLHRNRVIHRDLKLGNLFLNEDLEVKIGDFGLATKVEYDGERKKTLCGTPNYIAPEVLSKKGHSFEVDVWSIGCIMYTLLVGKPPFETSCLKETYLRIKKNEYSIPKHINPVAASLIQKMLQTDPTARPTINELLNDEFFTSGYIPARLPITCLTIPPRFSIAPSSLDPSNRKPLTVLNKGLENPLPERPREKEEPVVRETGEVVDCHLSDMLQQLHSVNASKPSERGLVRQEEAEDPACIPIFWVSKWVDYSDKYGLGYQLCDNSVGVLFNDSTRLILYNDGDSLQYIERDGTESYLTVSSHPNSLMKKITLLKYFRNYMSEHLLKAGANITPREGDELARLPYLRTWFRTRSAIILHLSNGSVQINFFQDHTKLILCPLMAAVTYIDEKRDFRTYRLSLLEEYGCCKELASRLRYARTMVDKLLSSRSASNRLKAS
Sfp inh = qHTS Assay for Inhibitors of Bacillus subtilis Sfp phosphopantetheinyl transferase (PPTase). Potency, µM, inactives show largest response in the series, negative = inhibition, usual class: inhibitors. 3.5% of 310,000 active. Biochemical Sfp PPTase activity, qHTS. AID 1490, 2009;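 also: the enzyme is Sfp with the accession as filed and its product quenches rhodamine fluorescence; 0% = enzyme reaction without inhibitor and -100% = no enzyme wells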
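Compounds were incubated with enzyme (final 15 nM) for 15 min at room temperature before substrate addition started the reaction. Fluorescence at 525 nm excitation, 598 nm emission was recorded immediately and after 30 minutes.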
RORgamma inh = qHTS for inhibitors of ROR gamma transcriptional activity; Drosophila S2 Gal4-RORgamma UAS-luciferase reporter, 20 h; Potency, µM (doses to about 53.6 µM), for the others: top-dose activity change, negative = inhibition, usual class: inhibitors; 5.4% of 310,000 active; AID 2551, 2010; also: nearly all actives have a fitted effect of over 60% in size
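Using a luciferase readout, inhibitors were identified by reduced reporter activity in Drosophila cells coexpressing a copper-inducible Gal4–ROR gamma fusion and UAS-driven Photinus luciferase, incubated 20 hr after 700 uM copper sulfate.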
VP16 counter = VP16 counterscreen qHTS for inhibitors of ROR gamma transcriptional activity. 3.5% of 310,000 active. AID 2546, 2010. Drosophila S2 Gal4-VP16 UAS-luciferase, luminescence, 20 h. Potency, µM (doses to about 53.6 µM), without a hit: top-dose activity, negative = inhibition, hits mostly inhibitors;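 also: Gal4-VP16 expression switched on by copper sulfate through the metallothionein promoter; nearly all actives have a fitted effect of over 50% in size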
The depositor's hits bear a star; [ ] = another dose, or the depositor's remark. Shown are actives, neighbours in structure and some others; about 12% of the full set was active somewhere. Unless noted, calls follow the shape of the dose curve; as a rule, active = well fitted curve in the direction sought with a large enough effect; inconclusive = small, poorly fitted or top-dose-only effect, or another doubt; inactive = no such curve, though single readings can be large; an effect the other way counts as inactive or inconclusive. Unless noted, % is scaled to controls: 0 for no effect and ±100 for the full control effect; potency is read from the fitted curve at half-maximal effect.

For CN1CCN(C(=O)C[C@@H]2CC[C@@H]3[C@H](COC[C@@H](O)CN3Cc3cccc(Cl)c3)O2)CC1 the results were PLK1 PBD block -4.4%.
O=C(O)c1cc(O)c2c(c1)[C@H]([C@H]1c3cc(C(=O)O)cc(O)c3C(=O)c3c(O[C@@H]4OC(CO)C(O)C(O)C4O)cccc31)c1cccc(O[C@@H]3OC(CO)C(O)C(O)C3O)c1C2=O (stereo not given in full) was read as ALDH1A1 block -9.6%, Sfp inh 56.2µM*, RORgamma inh -35.8% and VP16 counter -19.3%.
For Cc1cccc(N2CCN(C(=S)c3ccc4c(c3)OCO4)CC2)c1 the results were PLK1 PBD block 10.6µM*.
For COc1cc(C(=O)NC(=S)Nc2cccc3nc(C)ccc23)cc(OC)c1OC the results were PLK1 PBD block -0.2%, Sfp inh -4.8%, RORgamma inh -24.9% and VP16 counter 7.3%.
`O=C(N/N=C(/CC(=O)c1cccs1)C(F)(F)F)c1ccc(O)cc1` gave ALDH1A1 block 3.6%, PLK1 PBD block -28.1%, Sfp inh 31.5%, RORgamma inh 17.8µM* and VP16 counter inconclusive.
CC(NC(=O)c1cccc(S(=O)(=O)N2CCN(C)CC2)c1)c1ccc(Cl)cc1Cl (stereo not given) was read as PLK1 PBD block 4.5%.
Screening Cc1ccc(NC(=S)N2CCCCCC2)c(C)c1 returned PLK1 PBD block -5.2%, Sfp inh 2.9%, RORgamma inh inconclusive and VP16 counter 17.8µM*.
Screening Cc1ccc(NC(=S)Nc2cccc3cnccc23)cc1 returned ALDH1A1 block 12.6µM*, PLK1 PBD block 26.7µM*, Sfp inh 44.7µM*, RORgamma inh inconclusive and VP16 counter inconclusive.
For Cc1cc(C)nc(SCC(=O)c2ccc([N+](=O)[O-])cc2)n1 the results were ALDH1A1 block inconclusive, PLK1 PBD block 21.2µM*, Sfp inh 44.7µM*, RORgamma inh inconclusive and VP16 counter -3.9%[0.365 µM].
c1cncc(CNc2ncncc2-c2ccc3c(c2)OCO3)c1 was read as ALDH1A1 block inconclusive, Sfp inh -20.4%, RORgamma inh 3.3% and VP16 counter 7.9%.
CC(=O)c1cccc(N(C(=O)c2ccco2)C(C(=O)NC2CCCC2)c2ccccc2F)c1 (stereo not given) was read as PLK1 PBD block 0.0%, Sfp inh 12.9%, RORgamma inh 31.9% and VP16 counter 5.7%.
Screening COc1ccccc1C(=O)NCCC(=O)Nc1cccnc1 returned ALDH1A1 block 0.6%, PLK1 PBD block -20.6%, Sfp inh 13.7%, RORgamma inh -3.6% and VP16 counter -13.7%.
`CCOC(=O)c1ccc(NC(=O)CC2SC(=NC)N(C)C2=O)cc1` (stereo not given) gave ALDH1A1 block 12.6µM*, PLK1 PBD block -11.0%, Sfp inh 1.5%, RORgamma inh 4.0% and VP16 counter 9.9%.
Screening CCOC(=O)NC(Nc1sc2c(c1C(N)=O)CCCC2)(C(=O)OCC)C(F)(F)F (stereo not given) returned ALDH1A1 block -5.8%, PLK1 PBD block inconclusive, Sfp inh 35.5µM*, RORgamma inh -27.3% and VP16 counter -2.5%.
Screening COc1ccc(-n2nnnc2SC(C)C(N)=O)cc1 (stereo not given) returned ALDH1A1 block -7.4%, PLK1 PBD block -5.0%, Sfp inh -0.6%, RORgamma inh -40.1% and VP16 counter -1.1%.
For COc1c(Cl)ccc(Cl)c1C(=O)OCC(=O)O the results were ALDH1A1 block 22.4µM*, PLK1 PBD block -5.8%, Sfp inh 6.6%, RORgamma inh -1.6% and VP16 counter 2.9%.
Screening Cc1cc(OCC(=O)NNC(=S)NC(=O)c2ccc(Br)o2)ccc1Cl returned PLK1 PBD block inconclusive, Sfp inh 9.2%, RORgamma inh 7.94µM* and VP16 counter -21.5%.
`CCCCC/C=C\C/C=C\C/C=C\CCCCCCC(=O)O` gave ALDH1A1 block -8.6%, Sfp inh -5.1%, RORgamma inh -2.5% and VP16 counter -17.5%.
Screening CC(=O)/C=C1\OCc2cc(OCc3ccccc3)ccc21 returned PLK1 PBD block -7.1%.
O=c1[nH]c(N/N=C\c2ccc(F)cc2)nc2ccccc12 was read as ALDH1A1 block -9.2%, PLK1 PBD block -0.4%, Sfp inh inconclusive, RORgamma inh 10µM* and VP16 counter -25.1%.
For C/C(=N\NC(=O)c1cccnc1)c1ccc(OC2OCCOC2Oc2ccc(/C(C)=N/NC(=O)c3cccnc3)cc2)cc1 (stereo not given) the results were ALDH1A1 block 4.5%, PLK1 PBD block 29.9µM*, Sfp inh -7.6%, RORgamma inh -42.0% and VP16 counter -23.5%.
`Cc1ccc(-c2cc(C(=O)Nc3cccc(S(=O)(=O)N(C)C)c3)c3ccccc3n2)o1` gave PLK1 PBD block -27.7%, Sfp inh 50.1µM*, RORgamma inh -1.9% and VP16 counter 0.3%.
`COc1ccc(CCNc2ccc(N3C(=O)CC(C)C3=O)cc2[N+](=O)[O-])cc1OC` (stereo not given) gave ALDH1A1 block inconclusive, PLK1 PBD block -12.5%, Sfp inh 4.6%, RORgamma inh -67.1% and VP16 counter 6.31µM*.
`N#CC1=C2SCN(Cc3ccccc3)CN2C(=O)CC1c1cccs1` (stereo not given) gave ALDH1A1 block 11.2µM*, PLK1 PBD block 23.8µM*, Sfp inh 1.12µM*, RORgamma inh -15.4% and VP16 counter -2.6%.
For C=C(C)C(=O)C1CCCCC1 the results were ALDH1A1 block 1.7%, Sfp inh -12.2%, RORgamma inh -0.2% and VP16 counter -1.4%.
`c1ccc2nc(NN=C3CCCCC3)ccc2c1` gave PLK1 PBD block -12.5%.
For COC(=O)c1c(NC(=O)c2c(-c3ccccc3Cl)noc2C)sc2c1CCC2 the results were ALDH1A1 block inconclusive, PLK1 PBD block -21.5%, Sfp inh 28.2µM*, RORgamma inh 6.2% and VP16 counter 4.7%.
For O=C(CN1CCN(S(=O)(=O)c2cc(Cl)ccc2Cl)CC1)Nc1ccc2c(c1)OCCO2 the results were ALDH1A1 block 8.91µM*, PLK1 PBD block -7.2%, Sfp inh 8.3%, RORgamma inh 35.0% and VP16 counter 12.6%[0.365 µM].
